# Experimental data from PubChem BioAssay (NCATS).
# Inconclusive results are not listed. Activity calls are given as the source filed them. Unless noted, calls come from the whole dose curve; as a rule, active = well fitted inhibition curve with a large enough effect; inconclusive = small, poorly fitted or top-dose-only effect; inactive = flat fitted curve, though single readings scatter.
# Experiments:
# [1] = qHTS for identification of novel therapeutic agents for treatment of microphthalmiaassociated transcription factor (MiT) renal cell carcinoma (RCC) (AID 1963991; calls by dose curve); conditions: CellTiter-Glo, 48 h; for Potency: active = Z-AUC below -0.8 in all three lines; for z-score: stronger effect = lower value
# How it was run: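 Curves over 11 concentrations were fitted to CellTiter-Glo luminescence, scaled between empty wells (0%) and DMSO (100%) viability. Cells were UOK109, UOK124 and UOK145 TFE3-fusion RCC lines at 500/well, exposed 48 hours at 37 C.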
# 3D7 = assay: qHTS profiling for inhibitors of Plasmodium falciparum proliferation (AID 504749); note: nearly all actives have a fitted effect of over 60% in size; conditions: P. falciparum in erythrocytes, SYBR Green DNA, 72 h; series mostly up to 28.7 µM
# How it was run: (§1)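 Quantitative HTS: compounds pinned into medium, infected erythrocytes added (0.3% parasitemia, 2.5% hematocrit), 72 h culture at 37 C under 5% CO2. Saponin/Triton lysis with SYBR Green I, overnight RT, then fluorescence read.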
# AA1029 = assay: as above; conditions: P. falciparum in erythrocytes, SYBR Green DNA, 72 h; series mostly up to 28.7 µM
# How it was run: as §1
# AS120 = assay: as above; conditions: P. falciparum in erythrocytes, SYBR Green DNA, 72 h; series mostly up to 28.7 µM
# How it was run: as §1
# ATS189 = assay: as above; conditions: P. falciparum in erythrocytes, SYBR Green DNA, 72 h; series mostly up to 28.7 µM
# How it was run: as §1
# ATS95 = assay: as above; conditions: P. falciparum in erythrocytes, SYBR Green DNA, 72 h; series mostly up to 28.7 µM
# How it was run: as §1
# C2A = assay: as above; conditions: P. falciparum in erythrocytes, SYBR Green DNA, 72 h; series mostly up to 28.7 µM
# How it was run: as §1
# CP185 = assay: as above; conditions: P. falciparum in erythrocytes, SYBR Green DNA, 72 h; series mostly up to 28.7 µM
# How it was run: as §1
# CP191 = assay: as above; conditions: P. falciparum in erythrocytes, SYBR Green DNA, 72 h; series mostly up to 28.7 µM
# How it was run: as §1
# CP192 = assay: as above; conditions: P. falciparum in erythrocytes, SYBR Green DNA, 72 h; series mostly up to 28.7 µM
# How it was run: as §1
# CP194 = assay: as above; conditions: P. falciparum in erythrocytes, SYBR Green DNA, 72 h; series mostly up to 28.7 µM
# How it was run: as §1
# CP201 = assay: as above; conditions: P. falciparum in erythrocytes, SYBR Green DNA, 72 h; series mostly up to 28.7 µM
# How it was run: as §1
# CP203 = assay: as above; conditions: P. falciparum in erythrocytes, SYBR Green DNA, 72 h; series mostly up to 28.7 µM
# How it was run: as §1
# CP211 = assay: as above; conditions: P. falciparum in erythrocytes, SYBR Green DNA, 72 h; series mostly up to 28.7 µM
# How it was run: as §1
# CP215 = assay: as above; conditions: P. falciparum in erythrocytes, SYBR Green DNA, 72 h; series mostly up to 28.7 µM
# How it was run: as §1
# CP217 = assay: as above; conditions: P. falciparum in erythrocytes, SYBR Green DNA, 72 h; series mostly up to 28.7 µM
# How it was run: as §1
# CP237 = assay: as above; conditions: P. falciparum in erythrocytes, SYBR Green DNA, 72 h; series mostly up to 28.7 µM
# How it was run: as §1
# CP238 = assay: as above; conditions: P. falciparum in erythrocytes, SYBR Green DNA, 72 h; series mostly up to 28.7 µM
# How it was run: as §1
# CP247 = assay: as above; conditions: P. falciparum in erythrocytes, SYBR Green DNA, 72 h; series mostly up to 28.7 µM
# How it was run: as §1
# 7G8 = assay: as above; conditions: P. falciparum in erythrocytes, SYBR Green DNA, 72 h; series mostly up to 28.7 µM
# How it was run: as §1
# [2] = TFE3-RCC UOK109 viability, measured here: UOK109 Z-AUC
# [3] = TFE3-RCC viability, measured here: UOK124 Z-AUC
# [4] = TFE3-RCC viability, measured here: UOK145 Z-AUC
# Potency is the fitted concentration of half-maximal effect.
smiles,measurement,setting,value
CC(C)C[C@H](NC(=O)CNC(=O)c1cc(Cl)ccc1Cl)B1OC(=O)CC(CC(=O)O)(C(=O)O)O1 (some centres not stated),Potency,[1]; TFE3-RCC UOK109 viability,83.3 nM (active)
same,z-score,[1]; [2],-1.14
same,z-score,[1]; [3],-3.62
same,z-score,[1]; [4],-2.91
COc1cc2c(Nc3ccc(Cl)c(Cl)c3F)ncnc2cc1OCC1C[C@@H]2CN(C)C[C@H]2C1,Potency,[1]; TFE3-RCC UOK109 viability,9350 nM (active)
same,z-score,[1]; [2],-3.52
same,z-score,[1]; [3],-1.85
same,z-score,[1]; [4],-1.7
C#CCC(Cc1cnc2nc(N)nc(N)c2n1)c1ccc(C(=O)N[C@@H](CCC(=O)O)C(=O)O)cc1 (some centres not stated),Potency,[1]; TFE3-RCC UOK109 viability,132 nM (active)
same,z-score,[1]; [2],-1.2
same,z-score,[1]; [3],-2.51
same,z-score,[1]; [4],-2.95
CN[C@H](CC(C)C)C(=O)N[C@H]1C(=O)N[C@@H](CC(N)=O)C(=O)N[C@@H]2C(=O)N[C@H]3C(=O)N[C@H](C(=O)N[C@H](C(=O)O)c4cc(O)cc(O)c4-c4cc3ccc4O)[C@H](O)c3ccc(c(Cl)c3)Oc3cc2cc(c3O[C@@H]2O[C@H](CO)[C@@H](O)[C@H](O)[C@@H]2O[C@H]2C[C@](C)(N)[C@H](O)[C@H](C)O2)Oc2ccc(cc2Cl)[C@H]1O,z-score,[1]; [2],0.508
same,z-score,[1]; [3],0.868
same,z-score,[1]; [4],0.133
CS(=O)(=O)N1CCc2c(-c3cnc(N)nc3)nc(N3CCOCC3)nc21,Potency,[1]; TFE3-RCC UOK109 viability,93.5 nM (active)
same,z-score,[1]; [2],-2.02
same,z-score,[1]; [3],-1.41
same,z-score,[1]; [4],-1.55
CCC(C(=O)O)C1CCC(C)C(C(C)C(O)C(C)C(=O)C(CC)C2OC3(C=CC(O)[C@@]4(CC[C@](C)(C5CC[C@@](O)(CC)C(C)O5)O4)O3)C(C)CC2C)O1 (some centres not stated),Potency,3D7,794 nM (active)
same,Potency,AA1029,891 nM (active)
same,Potency,AS120,631 nM (active)
same,Potency,ATS189,1260 nM (active)
same,Potency,ATS95,1120 nM (active)
same,Potency,C2A,1120 nM (active)
same,Potency,CP185,1260 nM (active)
same,Potency,CP191,1000 nM (active)
same,Potency,CP192,849 nM (active)
same,Potency,CP194,601 nM (active)
same,Potency,CP201,953 nM (active)
same,Potency,CP203,269 nM (active)
same,Potency,CP211,536 nM (active)
same,Potency,CP215,675 nM (active)
same,Potency,CP217,1120 nM (active)
same,Potency,CP237,447 nM (active)
same,Potency,CP238,1120 nM (active)
same,Potency,CP247,891 nM (active)
COc1ccc2c(c1OC)C(=O)OC2[C@H]1c2c(cc3c(c2OC)OCO3)CCN1C (some centres not stated),Potency,3D7,inactive
same,Potency,7G8,inactive
same,Potency,AA1029,inactive
same,Potency,AS120,inactive
same,Potency,ATS189,inactive
same,Potency,ATS95,inactive
same,Potency,C2A,inactive
same,Potency,CP185,inactive
same,Potency,CP191,inactive
same,Potency,CP192,inactive
same,Potency,CP194,inactive
same,Potency,CP201,inactive
same,Potency,CP203,inactive
same,Potency,CP211,inactive
same,Potency,CP215,inactive
same,Potency,CP217,inactive
same,Potency,CP237,inactive
same,Potency,CP238,inactive
same,Potency,CP247,inactive
COc1ccc(C=Cc2cc(OC)c(OC)c(OC)c2)cc1NC(=O)[C@H](N)CO,Potency,[1]; TFE3-RCC UOK109 viability,10.5 nM (active)
same,z-score,[1]; [2],-2.33
same,z-score,[1]; [3],-3.86
same,z-score,[1]; [4],-1.55
Cn1cc(CNCC2CCN(c3ncc(C(=O)NO)cn3)CC2)c2ccccc21,Potency,[1]; TFE3-RCC UOK109 viability,166 nM (active)
same,z-score,[1]; [2],-1.71
same,z-score,[1]; [3],-4.28
same,z-score,[1]; [4],-1.68
COc1cc([C@@H]2c3cc4c(cc3[C@H](O)[C@H]3COC(=O)[C@@H]23)OCO4)cc(OC)c1OC,Potency,[1]; TFE3-RCC UOK109 viability,83.3 nM (active)
same,z-score,[1]; [2],-1.41
same,z-score,[1]; [3],-1.77
same,z-score,[1]; [4],-1.2
CCN(CC)CCNC(=O)c1c(C)[nH]c(C=C2C(=O)Nc3ccc(F)cc32)c1C,Potency,[1]; TFE3-RCC UOK109 viability,34000 nM (active)
same,z-score,[1]; [2],-1.15
same,z-score,[1]; [3],-1.68
same,z-score,[1]; [4],-1.38
CNC(=O)Nc1ccc(-c2nc(N3CC4CCC(C3)O4)c3cnn(C4CCC5(CC4)OCCO5)c3n2)cc1,Potency,[1]; TFE3-RCC UOK109 viability,41.8 nM (active)
same,z-score,[1]; [2],-1.43
same,z-score,[1]; [3],-1.26
same,z-score,[1]; [4],-2.73
Cc1cc(Nc2ncc3c(n2)N(C)C(=O)N(c2cc(NC(=O)c4cccc(C(F)(F)F)c4)ccc2C)C3)n(C)n1,Potency,[1]; TFE3-RCC UOK109 viability,264 nM (active)
same,z-score,[1]; [2],-1.56
same,z-score,[1]; [3],-1.08
same,z-score,[1]; [4],-2.15
NC[C@H]1O[C@H](O[C@H]2[C@@H](O)[C@@H](O[C@H]3O[C@H](CO)[C@@H](O)[C@H](N)[C@@H]3O)[C@H](N)C[C@@H]2N)[C@H](N)C[C@H]1O,z-score,[1]; [2],2.03
same,z-score,[1]; [3],0.18
same,z-score,[1]; [4],1.86
COc1ccc([C@@H]2CNC(=O)C2)cc1OC1CCCC1,Potency,3D7,inactive
same,Potency,7G8,inactive
same,Potency,AA1029,inactive
same,Potency,AS120,inactive
same,Potency,ATS189,inactive
same,Potency,C2A,inactive
same,Potency,CP185,inactive
same,Potency,CP191,inactive
same,Potency,CP192,inactive
same,Potency,CP194,inactive
same,Potency,CP201,inactive
same,Potency,CP203,inactive
same,Potency,CP211,inactive
same,Potency,CP215,inactive
same,Potency,CP217,inactive
same,Potency,CP237,inactive
same,Potency,CP238,inactive
same,Potency,CP247,inactive
CN[C@@H]1C[C@H]2O[C@@](C)([C@H]1OC)n1c3ccccc3c3c4c(c5c6ccccc6n2c5c31)C(=O)N[C@H]4O,Potency,[1]; TFE3-RCC UOK109 viability,1480 nM (active)
same,z-score,[1]; [2],-1.4
same,z-score,[1]; [3],-2.32
same,z-score,[1]; [4],-1.88
OCC(O)C(O)C(O)CO (configuration not stated),z-score,[1]; [2],0.353
same,z-score,[1]; [3],0.172
same,z-score,[1]; [4],0.47
same,Potency,3D7,inactive
same,Potency,7G8,inactive
same,Potency,AA1029,inactive
same,Potency,AS120,inactive
same,Potency,ATS189,inactive
same,Potency,ATS95,inactive
same,Potency,C2A,inactive
same,Potency,CP185,inactive
same,Potency,CP191,inactive
same,Potency,CP192,inactive
same,Potency,CP194,inactive
same,Potency,CP201,inactive
same,Potency,CP203,inactive
same,Potency,CP211,inactive
same,Potency,CP215,inactive
same,Potency,CP217,inactive
same,Potency,CP237,inactive
same,Potency,CP238,inactive
same,Potency,CP247,inactive
